Test results from paper PMC7862700, “An all-to-all approach to the identification of sequence-specific readers for epigenetic DNA modifications on cytosine”.

Assays:
Experiment in all cases: DAPPL (digital affinity profiling via proximity ligation, sequencing); 10 mM Tris-HCl pH 7.5, 50 mM NaCl, 1 mM DTT, 4% glycerol, room temperature, 30 min; GST-TFs on glutathione beads, 16-mer random dsDNA library, 0.1% formaldehyde crosslink after washing; high values mean tight binding
FLI1 = molecular target: T1, FLI1 (Homo sapiens, UniProt Q01543 1-452); details: protein: recombinant; tags: N-terminal GST; dsDNA, one strand shown
T1 sequence: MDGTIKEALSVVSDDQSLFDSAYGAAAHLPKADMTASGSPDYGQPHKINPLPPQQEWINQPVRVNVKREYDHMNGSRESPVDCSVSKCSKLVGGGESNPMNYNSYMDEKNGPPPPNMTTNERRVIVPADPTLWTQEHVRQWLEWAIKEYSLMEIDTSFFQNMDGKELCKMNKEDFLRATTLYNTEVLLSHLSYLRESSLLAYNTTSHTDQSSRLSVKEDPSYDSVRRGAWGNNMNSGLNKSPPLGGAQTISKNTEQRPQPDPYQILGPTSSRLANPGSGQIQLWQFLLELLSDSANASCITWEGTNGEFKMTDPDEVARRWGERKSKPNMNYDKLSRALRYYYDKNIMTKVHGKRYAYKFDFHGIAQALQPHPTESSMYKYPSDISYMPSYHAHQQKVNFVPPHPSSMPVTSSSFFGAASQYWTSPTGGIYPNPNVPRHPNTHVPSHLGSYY
Summary of the method: (§1)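 The binding signal reported is, for every hexamer, its read frequency for a factor over its read frequency for the tag-only sample. Reads came from pools of yeast-expressed, GST-fused human transcription factors on glutathione beads, barcoded with DNA and mixed with that sample, which were incubated with 200 nmole of a random double-stranded 16-mer DNA library in Tris/NaCl/DTT/glycerol buffer at room temperature for 30 min. After washing, the pools were crosslinked with 0.1% formaldehyde, proximity-ligated with BsaI/T4 ligase for 1 h at 37 °C, PCR-amplified and sequenced on an Illumina NextSeq500.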

ELK1 = molecular target: T2, ELK1 (Homo sapiens, UniProt P19419 1-428); details: protein: recombinant; tags: N-terminal GST; dsDNA, one strand shown
T2 sequence: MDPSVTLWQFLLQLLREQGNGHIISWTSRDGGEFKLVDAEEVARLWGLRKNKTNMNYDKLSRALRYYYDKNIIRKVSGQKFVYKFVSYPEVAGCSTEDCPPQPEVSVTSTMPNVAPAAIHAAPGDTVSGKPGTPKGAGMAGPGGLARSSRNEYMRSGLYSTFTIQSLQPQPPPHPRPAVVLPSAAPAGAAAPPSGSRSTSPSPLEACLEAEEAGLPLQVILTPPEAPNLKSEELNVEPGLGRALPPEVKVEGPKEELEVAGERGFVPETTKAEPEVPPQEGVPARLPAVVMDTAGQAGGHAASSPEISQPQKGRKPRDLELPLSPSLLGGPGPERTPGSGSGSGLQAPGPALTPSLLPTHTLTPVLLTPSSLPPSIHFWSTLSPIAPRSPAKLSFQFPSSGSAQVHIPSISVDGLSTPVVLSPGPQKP
Summary of the method: as §1

GABPA = molecular target: T3, GABPA (Homo sapiens, UniProt Q06546 1-454); details: protein: recombinant; tags: N-terminal GST; dsDNA, one strand shown
T3 sequence: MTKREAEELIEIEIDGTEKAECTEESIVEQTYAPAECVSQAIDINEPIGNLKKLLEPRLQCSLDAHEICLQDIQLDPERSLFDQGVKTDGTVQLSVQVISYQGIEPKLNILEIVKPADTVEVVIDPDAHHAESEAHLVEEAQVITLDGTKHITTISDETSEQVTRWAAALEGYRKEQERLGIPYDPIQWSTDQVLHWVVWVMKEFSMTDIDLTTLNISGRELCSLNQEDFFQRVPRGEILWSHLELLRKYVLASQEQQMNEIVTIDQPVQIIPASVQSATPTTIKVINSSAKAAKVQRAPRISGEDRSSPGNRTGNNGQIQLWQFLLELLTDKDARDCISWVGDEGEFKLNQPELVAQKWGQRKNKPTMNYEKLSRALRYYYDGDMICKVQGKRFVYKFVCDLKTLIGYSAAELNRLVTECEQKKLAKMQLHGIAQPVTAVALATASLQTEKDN
Summary of the method: as §1

ERG = molecular target: T4, ERG (Homo sapiens, UniProt P11308 1-479); details: protein: recombinant; tags: N-terminal GST; dsDNA, one strand shown
T4 sequence: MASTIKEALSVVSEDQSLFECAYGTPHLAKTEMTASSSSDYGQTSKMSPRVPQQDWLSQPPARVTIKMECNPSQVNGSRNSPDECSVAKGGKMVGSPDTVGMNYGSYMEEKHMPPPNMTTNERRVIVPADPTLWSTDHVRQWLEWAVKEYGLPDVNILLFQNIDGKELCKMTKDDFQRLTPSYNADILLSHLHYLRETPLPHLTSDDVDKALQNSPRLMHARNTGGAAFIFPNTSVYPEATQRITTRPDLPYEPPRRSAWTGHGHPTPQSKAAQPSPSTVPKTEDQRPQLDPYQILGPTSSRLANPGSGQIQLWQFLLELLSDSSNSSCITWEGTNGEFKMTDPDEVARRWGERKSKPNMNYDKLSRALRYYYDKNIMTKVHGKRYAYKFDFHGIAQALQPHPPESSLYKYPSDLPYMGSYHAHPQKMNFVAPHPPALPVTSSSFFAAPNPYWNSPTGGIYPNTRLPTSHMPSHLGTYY
Summary of the method: as §1

ELF1 = ELF1 (Homo sapiens, UniProt P32519 1-619); details: protein: recombinant; tags: N-terminal GST; dsDNA, one strand shown
Summary of the method: as §1

EHF = molecular target: T5, EHF (Homo sapiens, UniProt Q9NZC4 1-300); details: protein: recombinant; tags: N-terminal GST; dsDNA, one strand shown
T5 sequence: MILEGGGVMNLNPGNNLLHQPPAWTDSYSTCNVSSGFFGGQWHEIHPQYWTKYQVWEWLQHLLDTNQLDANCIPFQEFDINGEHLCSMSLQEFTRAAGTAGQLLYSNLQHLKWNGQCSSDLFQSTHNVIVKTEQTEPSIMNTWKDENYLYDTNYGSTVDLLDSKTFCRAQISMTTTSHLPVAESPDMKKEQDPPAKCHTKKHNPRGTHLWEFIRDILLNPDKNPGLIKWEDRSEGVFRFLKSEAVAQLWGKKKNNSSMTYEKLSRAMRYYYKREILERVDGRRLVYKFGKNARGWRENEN
Summary of the method: as §1

SPI1 = SPI1 (Homo sapiens, UniProt P17947 1-270); details: protein: recombinant; tags: N-terminal GST; dsDNA, one strand shown
Summary of the method: as §1

SPIB = SPIB (Homo sapiens, UniProt Q01892 1-262); details: protein: recombinant; tags: N-terminal GST; dsDNA, one strand shown
Summary of the method: as §1

ELK3 = molecular target: T6, ELK3 (Homo sapiens, UniProt P41970 1-407); details: protein: recombinant; tags: N-terminal GST; dsDNA, one strand shown
T6 sequence: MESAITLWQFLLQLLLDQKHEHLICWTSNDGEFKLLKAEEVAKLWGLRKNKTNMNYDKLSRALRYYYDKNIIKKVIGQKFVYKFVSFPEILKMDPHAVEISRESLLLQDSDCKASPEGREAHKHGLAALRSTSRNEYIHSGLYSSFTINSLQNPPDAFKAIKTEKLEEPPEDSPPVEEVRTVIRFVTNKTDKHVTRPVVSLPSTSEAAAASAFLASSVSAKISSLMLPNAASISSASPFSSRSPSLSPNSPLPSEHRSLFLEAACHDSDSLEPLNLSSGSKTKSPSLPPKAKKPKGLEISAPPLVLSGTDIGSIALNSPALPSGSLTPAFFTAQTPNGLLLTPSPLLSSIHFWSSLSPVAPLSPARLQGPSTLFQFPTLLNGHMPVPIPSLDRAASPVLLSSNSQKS
Summary of the method: as §1

FEV = molecular target: T7, FEV (Homo sapiens, UniProt Q99581 1-238); details: protein: recombinant; tags: N-terminal GST; dsDNA, one strand shown
T7 sequence: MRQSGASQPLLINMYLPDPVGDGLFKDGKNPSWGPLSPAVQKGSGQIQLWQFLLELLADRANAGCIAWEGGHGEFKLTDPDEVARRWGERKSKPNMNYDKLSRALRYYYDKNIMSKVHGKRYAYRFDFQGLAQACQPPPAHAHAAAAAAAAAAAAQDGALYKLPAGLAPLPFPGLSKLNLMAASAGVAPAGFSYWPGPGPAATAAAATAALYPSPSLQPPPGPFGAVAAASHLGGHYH
Summary of the method: as §1

ETV5 = ETV5 (Homo sapiens, UniProt P41161 1-510); details: protein: recombinant; tags: N-terminal GST; dsDNA, one strand shown
Summary of the method: as §1

HSF1 = HSF1 (Homo sapiens, UniProt Q00613 1-529); details: protein: recombinant; tags: N-terminal GST; chain copies: 3; dsDNA, one strand shown
Summary of the method: as §1

SPIC = molecular target: T8, SPIC (Homo sapiens, UniProt Q8N5J4 1-248); details: protein: recombinant; tags: N-terminal GST; dsDNA, one strand shown
T8 sequence: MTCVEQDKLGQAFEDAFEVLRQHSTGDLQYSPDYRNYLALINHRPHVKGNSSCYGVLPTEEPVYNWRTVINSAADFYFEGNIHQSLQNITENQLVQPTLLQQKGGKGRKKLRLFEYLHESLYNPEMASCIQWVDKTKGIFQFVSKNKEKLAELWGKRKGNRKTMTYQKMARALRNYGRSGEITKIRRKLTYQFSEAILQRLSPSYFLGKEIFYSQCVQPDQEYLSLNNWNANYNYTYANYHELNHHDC
Summary of the method: as §1

ELF4 = ELF4 (Homo sapiens, UniProt Q99607 1-663); details: protein: recombinant; tags: N-terminal GST; dsDNA, one strand shown
Summary of the method: as §1

ELK4 = molecular target: T9, ELK4 (Homo sapiens, UniProt P28324-2 1-405); details: protein: recombinant; tags: N-terminal GST; dsDNA, one strand shown
T9 sequence: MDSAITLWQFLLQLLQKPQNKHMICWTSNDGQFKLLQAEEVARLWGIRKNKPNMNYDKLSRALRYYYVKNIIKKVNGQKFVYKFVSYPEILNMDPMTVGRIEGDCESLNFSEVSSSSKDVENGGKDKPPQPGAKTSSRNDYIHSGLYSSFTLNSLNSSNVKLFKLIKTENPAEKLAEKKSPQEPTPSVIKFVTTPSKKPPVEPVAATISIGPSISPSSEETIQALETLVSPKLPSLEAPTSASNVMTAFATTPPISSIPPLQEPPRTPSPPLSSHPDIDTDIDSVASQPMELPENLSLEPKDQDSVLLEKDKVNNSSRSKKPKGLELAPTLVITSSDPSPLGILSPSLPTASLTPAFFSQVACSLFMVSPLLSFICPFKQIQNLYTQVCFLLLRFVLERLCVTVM
Summary of the method: as §1

ELF3 = molecular target: T10, ELF3 (Homo sapiens, UniProt P78545 1-371); details: protein: recombinant; tags: N-terminal GST; dsDNA, one strand shown
T10 sequence: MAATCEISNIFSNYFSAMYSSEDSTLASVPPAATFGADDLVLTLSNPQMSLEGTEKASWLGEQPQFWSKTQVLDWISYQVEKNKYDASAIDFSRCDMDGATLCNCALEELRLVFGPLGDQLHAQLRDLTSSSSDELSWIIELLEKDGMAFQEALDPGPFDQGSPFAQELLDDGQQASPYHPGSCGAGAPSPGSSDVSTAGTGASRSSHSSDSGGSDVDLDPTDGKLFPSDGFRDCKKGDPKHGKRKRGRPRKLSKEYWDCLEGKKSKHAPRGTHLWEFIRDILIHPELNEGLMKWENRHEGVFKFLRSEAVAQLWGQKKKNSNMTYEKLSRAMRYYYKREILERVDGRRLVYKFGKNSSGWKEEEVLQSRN
Summary of the method: as §1

CRX = CRX (Homo sapiens, UniProt O43186 1-299); details: protein: recombinant; tags: N-terminal GST; dsDNA, one strand shown
Summary of the method: as §1

ETV1 = ETV1 (Homo sapiens, UniProt P50549 1-477); details: protein: recombinant; tags: N-terminal GST; dsDNA, one strand shown
Summary of the method: as §1

HSF1, sequence (Q00613 whole entry): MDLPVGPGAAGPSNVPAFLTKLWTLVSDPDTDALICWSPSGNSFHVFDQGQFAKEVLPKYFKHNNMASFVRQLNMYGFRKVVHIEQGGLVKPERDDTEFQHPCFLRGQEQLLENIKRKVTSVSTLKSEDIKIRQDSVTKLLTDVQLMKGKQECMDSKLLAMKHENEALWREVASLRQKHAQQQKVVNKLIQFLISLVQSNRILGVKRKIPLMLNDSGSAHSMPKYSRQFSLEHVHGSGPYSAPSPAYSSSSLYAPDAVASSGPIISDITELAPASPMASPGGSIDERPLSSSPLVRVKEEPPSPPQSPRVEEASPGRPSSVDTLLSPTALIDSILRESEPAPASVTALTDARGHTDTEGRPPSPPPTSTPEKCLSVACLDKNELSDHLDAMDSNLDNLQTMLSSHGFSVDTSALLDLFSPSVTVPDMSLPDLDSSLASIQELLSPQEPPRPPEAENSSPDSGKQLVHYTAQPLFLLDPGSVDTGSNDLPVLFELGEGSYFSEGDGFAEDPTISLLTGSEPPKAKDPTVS
SPIB, sequence (Q01892 whole entry): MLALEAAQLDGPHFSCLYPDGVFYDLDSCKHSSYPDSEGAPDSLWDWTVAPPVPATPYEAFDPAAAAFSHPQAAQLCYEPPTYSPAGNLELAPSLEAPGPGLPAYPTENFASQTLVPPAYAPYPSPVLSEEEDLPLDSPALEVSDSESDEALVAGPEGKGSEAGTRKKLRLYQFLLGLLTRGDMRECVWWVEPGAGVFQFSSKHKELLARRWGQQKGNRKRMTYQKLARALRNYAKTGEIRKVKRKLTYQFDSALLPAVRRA
ELF4, sequence (Q99607 whole entry): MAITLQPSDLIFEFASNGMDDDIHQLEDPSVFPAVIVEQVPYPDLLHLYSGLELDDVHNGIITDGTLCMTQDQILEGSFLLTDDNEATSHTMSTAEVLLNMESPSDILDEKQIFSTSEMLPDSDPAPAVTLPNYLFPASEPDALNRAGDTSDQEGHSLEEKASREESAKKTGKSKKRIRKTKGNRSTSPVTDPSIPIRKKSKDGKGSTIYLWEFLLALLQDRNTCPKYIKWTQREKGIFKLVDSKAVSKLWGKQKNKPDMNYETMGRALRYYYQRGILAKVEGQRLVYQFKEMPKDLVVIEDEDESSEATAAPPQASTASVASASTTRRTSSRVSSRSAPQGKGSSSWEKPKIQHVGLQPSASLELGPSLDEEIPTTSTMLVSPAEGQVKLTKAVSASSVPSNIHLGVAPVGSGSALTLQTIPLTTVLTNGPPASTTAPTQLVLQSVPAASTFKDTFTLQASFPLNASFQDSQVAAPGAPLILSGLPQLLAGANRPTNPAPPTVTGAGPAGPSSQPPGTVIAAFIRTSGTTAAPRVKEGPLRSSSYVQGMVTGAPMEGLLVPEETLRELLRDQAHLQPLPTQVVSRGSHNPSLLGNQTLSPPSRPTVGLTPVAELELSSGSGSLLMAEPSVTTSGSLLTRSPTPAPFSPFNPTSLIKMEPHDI
ELF1, sequence (P32519 whole entry): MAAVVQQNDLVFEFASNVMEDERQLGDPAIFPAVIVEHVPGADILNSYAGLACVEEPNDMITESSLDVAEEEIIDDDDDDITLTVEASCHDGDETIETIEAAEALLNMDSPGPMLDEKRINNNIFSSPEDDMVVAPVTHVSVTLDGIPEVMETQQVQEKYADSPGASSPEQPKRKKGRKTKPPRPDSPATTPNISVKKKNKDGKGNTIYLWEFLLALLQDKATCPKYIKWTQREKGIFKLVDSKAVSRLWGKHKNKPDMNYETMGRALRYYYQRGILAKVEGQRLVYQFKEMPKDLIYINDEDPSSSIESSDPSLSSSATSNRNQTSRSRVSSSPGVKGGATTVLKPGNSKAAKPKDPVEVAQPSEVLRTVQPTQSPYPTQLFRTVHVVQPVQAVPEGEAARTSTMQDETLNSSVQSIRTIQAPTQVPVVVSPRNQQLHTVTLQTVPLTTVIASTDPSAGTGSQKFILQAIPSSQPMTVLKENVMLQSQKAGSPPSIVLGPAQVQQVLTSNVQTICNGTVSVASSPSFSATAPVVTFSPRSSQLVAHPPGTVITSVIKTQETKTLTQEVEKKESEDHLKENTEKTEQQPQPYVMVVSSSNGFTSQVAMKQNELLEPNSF
ETV1, sequence (P50549 whole entry): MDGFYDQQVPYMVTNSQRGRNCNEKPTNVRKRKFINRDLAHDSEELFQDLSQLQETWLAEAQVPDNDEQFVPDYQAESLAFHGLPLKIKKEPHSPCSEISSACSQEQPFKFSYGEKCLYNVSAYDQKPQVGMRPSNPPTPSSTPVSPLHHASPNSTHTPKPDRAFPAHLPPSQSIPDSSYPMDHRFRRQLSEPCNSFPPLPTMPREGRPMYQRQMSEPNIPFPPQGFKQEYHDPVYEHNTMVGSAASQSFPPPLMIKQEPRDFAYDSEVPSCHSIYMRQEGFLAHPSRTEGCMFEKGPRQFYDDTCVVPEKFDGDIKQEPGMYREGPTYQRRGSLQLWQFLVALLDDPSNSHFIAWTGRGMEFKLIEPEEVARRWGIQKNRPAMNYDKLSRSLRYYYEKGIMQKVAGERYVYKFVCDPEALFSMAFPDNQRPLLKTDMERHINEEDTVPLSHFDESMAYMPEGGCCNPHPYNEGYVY
ETV5, sequence (P41161 whole entry): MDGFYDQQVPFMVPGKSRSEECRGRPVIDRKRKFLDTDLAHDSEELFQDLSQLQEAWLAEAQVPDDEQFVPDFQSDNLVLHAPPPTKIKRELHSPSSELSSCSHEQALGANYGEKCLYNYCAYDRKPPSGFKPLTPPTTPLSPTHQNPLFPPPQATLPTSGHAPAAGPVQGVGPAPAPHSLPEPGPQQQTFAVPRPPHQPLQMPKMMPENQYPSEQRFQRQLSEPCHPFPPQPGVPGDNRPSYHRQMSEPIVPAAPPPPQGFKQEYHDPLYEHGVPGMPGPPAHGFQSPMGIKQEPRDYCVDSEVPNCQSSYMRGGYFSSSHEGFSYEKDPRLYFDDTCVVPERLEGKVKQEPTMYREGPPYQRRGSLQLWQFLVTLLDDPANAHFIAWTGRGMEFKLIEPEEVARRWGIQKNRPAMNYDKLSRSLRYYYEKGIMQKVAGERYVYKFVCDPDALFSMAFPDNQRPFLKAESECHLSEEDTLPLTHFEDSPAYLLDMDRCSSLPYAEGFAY
CRX, sequence (O43186 whole entry): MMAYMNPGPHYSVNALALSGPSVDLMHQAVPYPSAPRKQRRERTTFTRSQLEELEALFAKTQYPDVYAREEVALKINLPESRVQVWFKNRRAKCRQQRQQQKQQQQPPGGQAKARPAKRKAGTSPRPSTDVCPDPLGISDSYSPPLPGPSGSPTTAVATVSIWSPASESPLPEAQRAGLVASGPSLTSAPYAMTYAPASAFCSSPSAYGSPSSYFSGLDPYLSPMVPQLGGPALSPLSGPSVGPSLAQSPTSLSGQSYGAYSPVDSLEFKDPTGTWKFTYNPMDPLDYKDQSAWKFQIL

Sequence: ACTAAG
- binding signal (FLI1): 1.04 fold enrichment (6-mer frequency, TF over GST control)
- binding signal (ELK1): 1.08 fold enrichment (6-mer frequency, TF over GST control)
- binding signal (GABPA): 1.11 fold enrichment (6-mer frequency, TF over GST control)
- binding signal (ERG): 1.02 fold enrichment (6-mer frequency, TF over GST control)
- binding signal (ELF1): 1.04 fold enrichment (6-mer frequency, TF over GST control)
- binding signal (EHF): 1.15 fold enrichment (6-mer frequency, TF over GST control)
- binding signal (SPI1): 1.12 fold enrichment (6-mer frequency, TF over GST control)
- binding signal (SPIB): 1.14 fold enrichment (6-mer frequency, TF over GST control)
- binding signal (ELK3): 1.07 fold enrichment (6-mer frequency, TF over GST control)
- binding signal (FEV): 1.02 fold enrichment (6-mer frequency, TF over GST control)
- binding signal (ETV5): 1.04 fold enrichment (6-mer frequency, TF over GST control)
- binding signal (HSF1): 1.32 fold enrichment (6-mer frequency, TF over GST control)
- binding signal (SPIC): 1.19 fold enrichment (6-mer frequency, TF over GST control)
- binding signal (ELF4): 1.1 fold enrichment (6-mer frequency, TF over GST control)
- binding signal (ELK4): 1.02 fold enrichment (6-mer frequency, TF over GST control)
- binding signal (ELF3): 1.11 fold enrichment (6-mer frequency, TF over GST control)
- binding signal (CRX): 1.76 fold enrichment (6-mer frequency, TF over GST control)
- binding signal (ETV1): 1.15 fold enrichment (6-mer frequency, TF over GST control)
